According to PubChem BioAssay (NCI):
The panel holds about 79,000 compounds, 15% with a hit somewhere; the sample as a whole holds those more often. Calls of active or inactive are those of the source. Rule as the data show it: active = growth inhibition above about 70%; inactive = the rest.

What was measured:
[1] = NCI Yeast Anticancer Drug Screen. Data for the rad50 strain (AID 155);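 also: 0% = growth of vehicle-only cultures of the same strain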; settings: S. cerevisiae rad50 strain growth inhibition, hits give high values
Outline: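 Inhibition values express reduced yeast growth in compound-treated cultures relative to vehicle-treated controls.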

[2] = NCI Yeast Anticancer Drug Screen. Data for the mec2-1 strain (AID 157); settings: S. cerevisiae mec2-1 strain, hits give high values
Outline: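 Growth inhibition is read against vehicle-treated controls after compound exposure of the mec2-1 yeast strain, which is defective in DNA damage repair or cell cycle control.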

[3] = NCI Yeast Anticancer Drug Screen. Data for the sgs1 mgt1 strain (AID 161);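 also: 0% = growth of cultures given vehicle only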; settings: S. cerevisiae sgs1 mgt1 strain, hits give high values
Outline: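 Yeast cells carrying a defined DNA-repair defect were exposed to test compounds. Growth inhibition was measured relative to vehicle-treated controls.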

[4] = NCI Yeast Anticancer Drug Screen. Data for the cln2 rad14 strain (AID 165);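 also: 0% = growth equal to vehicle treated cultures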; settings: S. cerevisiae cln2 rad14 strain, hits give high values
Outline: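 Growth inhibition, relative to vehicle-treated controls, is the read-out. The test organism is a yeast strain with defined genetic alterations, cln2 rad14.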

[5] = NCI Yeast Anticancer Drug Screen. Data for the bub3 strain (AID 167); settings: S. cerevisiae bub3 mutant strain, hits give high values
Outline: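 Steps: expose the mutant yeast strain to compound; grow alongside vehicle-treated cultures; measure growth; express inhibition against the vehicle cultures.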

[6] = NCI Yeast Anticancer Drug Screen. Data for the mlh1 rad18 strain (AID 175); settings: S. cerevisiae mlh1 rad18 strain growth inhibition, hits give high values
Outline: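 Cells of a genetically altered yeast strain, deficient in DNA damage repair, were treated with compound. Their growth was then compared with that of vehicle-treated cultures to give inhibition.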

[7] = at 5.0 µM (retest, dose inferred, filed as 0.5)
[8] = at 50.0 µM (retest, dose inferred, filed as 5.0)

Measured: growth inhibition

CCCCCCCCCCCCCCCCCC(=O)OCCOCCO
inactive: [1]; [7] -12% | [1]; [8] -16% | [1]; at 50.0 µM -2.4% | [2]; [7] -22% | [2]; [8] -46% | [2]; at 50.0 µM -0.25% | [3]; [7] -10% | [3]; [8] -23% | [3]; at 50.0 µM -2.7% | [4]; [7] -33% | [4]; [8] -21% | [4]; at 50.0 µM 60.8% | [5]; [7] -27% | [5]; [8] -24% | [5]; at 50.0 µM -13.3% | [6]; [7] -28% | [6]; [8] -25% | [6]; at 50.0 µM -21.6%

CC(C)(C)C1=NN=C2c3ccccc3C(=O)C21 (stereo not given)
active: [5]; [8] 87% | [5]; at 50.0 µM 78.7%
inactive: [1]; [7] 0% | [1]; [8] 57% | [1]; at 50.0 µM 68.2% | [2]; [7] -3% | [2]; [8] 44% | [2]; at 50.0 µM 9.45% | [3]; [7] -1% | [3]; [8] 60% | [3]; at 50.0 µM 53.2% | [4]; [7] -12% | [4]; [8] 14% | [4]; at 50.0 µM 58.9% | [5]; [7] 19% | [6]; [7] -3% | [6]; [8] 44% | [6]; at 50.0 µM 60.7%

COc1cc(C(=O)C=[N+]=[N-])c([N+](=O)[O-])c(OC)c1OC
inactive: [1]; [7] 12% | [1]; at 50.0 µM 63.2% | [2]; [7] 22% | [3]; [7] 19% | [4]; [7] 11% | [4]; [8] 51% | [4]; at 50.0 µM 41.9% | [5]; [7] 9% | [5]; [8] 67% | [6]; [7] 8%
active: [1]; [8] 77% | [2]; [8] 91% | [2]; at 50.0 µM 90.8% | [3]; [8] 92% | [3]; at 50.0 µM 91.8% | [5]; at 50.0 µM 93.2% | [6]; [8] 89% | [6]; at 50.0 µM 94.4%

CC(=O)CC(C)=NCCN=C(C)CC(C)=O.[Pd]
active: [1]; at 50.0 µM 76% | [2]; [8] 78% | [3]; [8] 96% | [3]; at 50.0 µM 94.3% | [5]; at 50.0 µM 76.2% | [6]; [8] 74% | [6]; at 50.0 µM 83.7%
inactive: [1]; [7] -6% | [1]; [8] 61% | [2]; [7] -1% | [2]; at 50.0 µM 67.2% | [3]; [7] 0% | [4]; [7] -5% | [4]; [8] 41% | [4]; at 50.0 µM 53% | [5]; [7] -1% | [5]; [8] 60% | [6]; [7] -9%

Cc1occc1C(=S)Nc1ccc(Cl)c(COC(C)(C)C)c1
active: [1]; [8] 74% | [1]; at 50.0 µM 78.9% | [2]; [8] 74% | [2]; at 50.0 µM 84.3% | [3]; [8] 84% | [3]; at 50.0 µM 85.7% | [4]; [8] 86% | [4]; at 50.0 µM 84.8% | [5]; [8] 90% | [5]; at 50.0 µM 86.2% | [6]; [8] 85% | [6]; at 50.0 µM 78.5%
inactive: [1]; [7] 26% | [2]; [7] 6% | [3]; [7] 17% | [4]; [7] 22% | [5]; [7] 26% | [6]; [7] 19%

CCN1CCNc2c3cc(OC)ccc3nc3c([N+](=O)[O-])ccc1c23
inactive: [1]; [7] -10% | [1]; [8] 37% | [1]; at 50.0 µM 42.2% | [2]; [7] -19% | [2]; [8] 7% | [2]; at 50.0 µM 15.2% | [3]; [7] -9% | [3]; [8] 0% | [3]; at 50.0 µM 39.8% | [4]; [7] -2% | [4]; [8] 40% | [4]; at 50.0 µM 7.8% | [5]; [7] 1% | [5]; [8] 2% | [5]; at 50.0 µM -3.6% | [6]; [7] -41% | [6]; [8] 41%
active: [6]; at 50.0 µM 71.7%

N#CSC#CCCC#CSC#N
active: [1]; at 50.0 µM 92.5% | [2]; at 50.0 µM 93.9% | [3]; [7] 100% | [3]; [8] 100% | [3]; at 50.0 µM 94.2% | [4]; [7] 99% | [4]; [8] 99% | [4]; at 50.0 µM 92.9% | [5]; [7] 100% | [5]; [8] 98% | [5]; at 50.0 µM 92.4% | [6]; at 50.0 µM 88.9%
inactive: [1]; [7] 52% | [1]; [8] 57% | [2]; [7] 43% | [2]; [8] 55% | [6]; [7] 47% | [6]; [8] 46%

CCC(c1ccc(OC)cc1)C(O)(CC)c1ccc(OC)cc1 (stereo not given)
active: [1]; [8] 98% | [1]; at 50.0 µM 99% | [2]; [8] 99% | [2]; at 50.0 µM 98.8% | [3]; [8] 98% | [3]; at 50.0 µM 98.4% | [4]; [8] 99% | [4]; at 50.0 µM 98% | [5]; [8] 99% | [5]; at 50.0 µM 98.9% | [6]; [8] 98% | [6]; at 50.0 µM 98.6%
inactive: [1]; [7] -4% | [2]; [7] -7% | [3]; [7] -11% | [4]; [7] -10% | [5]; [7] 11% | [6]; [7] -3%

O=C1c2ccccc2CN1Cc1ccc(Cl)c(Cl)c1
active: [1]; [8] 93% | [1]; at 50.0 µM 84.4% | [2]; [8] 95% | [3]; [8] 96% | [3]; at 50.0 µM 93.1% | [4]; [8] 81% | [5]; [8] 92% | [5]; at 50.0 µM 79.4% | [6]; [8] 91%
inactive: [1]; [7] -1% | [2]; [7] -3% | [2]; at 50.0 µM 42.2% | [3]; [7] -1% | [4]; [7] -1% | [4]; at 50.0 µM 45.5% | [5]; [7] 3% | [6]; [7] -2% | [6]; at 50.0 µM 65%

CC1C(CCC(=O)O)OC2CC3C4CCC5CC(O)CCC5(C)C4CCC3(C)C21 (stereo not given)
inactive: [1]; [7] 4% | [1]; [8] 56% | [2]; [7] 7% | [3]; [7] 22% | [4]; [7] 8% | [5]; [7] 4% | [5]; [8] 66% | [6]; [7] 16%
active: [1]; at 50.0 µM 82.3% | [2]; [8] 96% | [2]; at 50.0 µM 90% | [3]; [8] 89% | [3]; at 50.0 µM 95.5% | [4]; [8] 90% | [4]; at 50.0 µM 93.7% | [5]; at 50.0 µM 86.4% | [6]; [8] 91% | [6]; at 50.0 µM 85.3%
